The record followed here is PubChem BioAssay (Tox21).

Assay [1] can be described thus: qHTS assay for small molecule agonists of the p53 signaling pathway (AID 651631; calls by dose curve; note: nearly all actives have a fitted effect of over 15% in size; note: potency is the fitted concentration of half-maximal effect). In outline: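 Beta-lactamase reporter activity under p53 response elements was quantified in HCT-116 cells by FRET fluorescence, following 16 h incubation with test compounds at 37 °C and 2 h substrate development at room temperature.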
A short description of assay [2]: qHTS assay for small molecules that induce genotoxicity in human embryonic kidney cells expressing luciferase-tagged ATAD5 (AID 651632). Note: nearly all actives have a fitted effect of over 15% in size. In outline:
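DMSO vehicle served as the control. HEK293T reporter cells, 16 hr at 37C, then 30 min Amplite at room temperature; ATAD5 induction is measured as luciferase activity.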

A short description of assay [3]: qHTS assay for small molecule agonists of the p53 signaling pathway - cell viability (AID 651633; calls by dose curve;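 note: p53RE-bla HCT reporter cells with a stable beta-lactamase p53 reporter; series mostly up to about 83 µM; nearly all actives have a fitted effect of over 30% in size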). In outline: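 p53RE-bla cells, seeded at 4,000 per well and rested 5 h at 37 C/5% CO2, received compounds in DMSO for 16 h at 37 C. CellTiter-Glo was then added, and luminescence was read after 30 min at room temperature to gauge cytotoxicity.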
A short description of assay [4]: qHTS assay for small molecules that induce genotoxicity in human embryonic kidney cells expressing luciferase-tagged ATAD5 - cell viability (AID 651634; calls by dose curve; note: nearly all actives have a fitted effect of over 25% in size; note: potency is the fitted concentration of half-maximal effect). In outline: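 Here HEK293T cells with the ATAD5 luciferase reporter are incubated with test compounds for 15.5 hr, and cytotoxicity is then gauged by measuring protease activity in live cells using fluorescence.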

The nature of assay [5]: qHTS assay for small molecule disruptors of the mitochondrial membrane potential - cell viability (AID 720634; calls by dose curve;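 note: human HepG2 liver cancer cells; series mostly up to about 83 µM; nearly all actives have a fitted effect of over 20% in size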). In outline: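 Viability of HepG2 cells is scored from ATP content by luminescence; cells are exposed to compound for 1 hr at 37 C and 5% CO2, then dosed with m-MPI dye before the CellTiter-Glo reagent.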
The nature of assay [6]: qHTS assay for small molecule disruptors of the mitochondrial membrane potential (AID 720635). Note: potency is the fitted concentration of half-maximal effect. In outline:
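HepG2 cells (2,000/well) attached overnight at 37C, then took compound for 1 hr at 37C, 5% CO2. Mito-MPS dye was added for 30 min; fluorescence was read at 490/535 nm (monomers) and 540/590 nm (aggregates).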

Assay [7] can be described thus: qHTS assay to test for compound auto fluorescence at 590 nm (red) in HepG2 cells (AID 720674). In outline:
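Intrinsic compound fluorescence in the red window (Ex/Em 540/590 nm) is measured in attached HepG2 cells exposed for 1 hr, DMSO vehicle as baseline, benchmarked to Rose Bengal sodium.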

Assay [8] in a line: qHTS assay to test for compound auto fluorescence at 535 nm (green) in HepG2 cells (AID 720675).
Assay [9] in a line: qHTS assay to test for compound auto fluorescence at 460 nm (blue) in HEK293 cells (AID 720678). In outline:
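Measured: blue fluorescence (Ex 405/Em 460 nm) of compound-treated HEK293 cells, incubated overnight at 37C with 5% CO2 and scaled to triamterene equivalents.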

Assay [10] in a line: qHTS assay to test for compound auto fluorescence at 590 nm (red) in HEK293 cells (AID 720679). In outline:
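Using HEK293 cells at 2,000 per well, the screen added 23 nL of each compound after cell attachment and incubated overnight (37C, 5% CO2). The plate reader then captured red-label fluorescence, Ex/Em 540/590nm.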

SMILES strings stand for the structures. Values joined by “and” are separate entries in the source; they are usually repeats but may differ in a detail not shown here. Identical values can stand only once. Inconclusive results are not listed. More than one record can exist for a structure, and the calls need not agree. Active and inactive are the calls of the source. Unless noted, calls come from the whole dose curve; as a rule, active = well fitted curve in the direction sought with a large enough effect in the repeat runs; inconclusive = weak or mixed curves; inactive = no such curve, though single readings can be large; an effect the other way counts as inactive or inconclusive.
% is set by controls: 0 for no effect and ±100 for the full control effect.

Regarding `[O]=[Cd]`, the Potency result in [1], in [2], in assay [3], in assay [4], in [5] and in [6] was “inactive” each time. For the same compound, the outcome in assay [7], in assay [8], in [9] and in [10] was inactive.
In the case of `CC1(C)CON(Cc2ccccc2Cl)C1=O`, the Potency result in assay [1], in assay [2], in assay [3], in assay [4], in assay [5] and in [6] was “inactive” throughout. Moreover, the call in [7], in [8], in [9] and in [10] was inactive.
Consider `Cc1coc2c1CCC(C)C2` (configuration not stated), for which the Potency entry in assay [1], in assay [2], in assay [3], in assay [4] and in [5] was “inactive” throughout. For the same compound, the Potency in [6] is 25.1 µM (active). Also, the compound was called inactive in [7], in assay [8], in assay [9] and in assay [10].
`OC(c1ccccc1)(c1ccccc1)C1CCNCC1`: the Potency entry in [1], in [2], in [3], in [4], in assay [5] and in [6] was “inactive” in each case. In assay [7], the fluorescence, relative to Rose Bengal was 0.0965% [at 18.6 µM] (inactive). The fluorescence, % of fluorescein control in assay [8] is 0.0225% [at 18.6 µM] (inactive). The fluorescence, % of triamterene in [9] is -0.0368% [at 18.6 µM] (inactive). The fluorescence, % of fluorescent control in assay [10] was -0.0312% [at 18.6 µM] (inactive).
For `C[N+](=O)[O-]`, the Potency result in assay [1], in assay [2], in assay [3], in assay [4], in assay [5] and in assay [6] was “inactive” in each case. Also, the result in assay [7], in [8], in assay [9] and in [10] was inactive.
In the case of `C[C@@H]1CN(C2CCC(C#N)(c3ccc(F)cc3)CC2)CC[C@]1(C(=O)O)c1ccccc1` (some centres not stated), the Potency result in assay [1], in assay [2], in [3], in assay [4], in assay [5] and in [6] was “inactive” in each case. The fluorescence, relative to Rose Bengal in assay [7] was -0.0454% [at 18.6 µM] (inactive). Moreover, in assay [8], the fluorescence, % of fluorescein control was -0.0057% [at 18.6 µM] (inactive). The fluorescence, % of triamterene in [9] is 0.0981% [at 18.6 µM] (inactive). Moreover, the fluorescence, % of fluorescent control in assay [10] is 0.571% [at 18.6 µM] (inactive).
As to `CC(Cl)(Cl)[N+](=O)[O-]`, the Potency result in assay [1], in assay [2], in [3], in assay [4], in assay [5] and in assay [6] was “inactive” throughout. For the same compound, the result in assay [7], in assay [8], in assay [9] and in assay [10] was inactive.
For `CSc1nc(N=[N+]=[N-])nc(NC(C)C)n1`, the Potency result in assay [1], in assay [2], in assay [3], in assay [4], in [5] and in assay [6] was “inactive” in each case. Besides, the result in assay [7], in [8], in [9] and in assay [10] was inactive.
For `CN(C)CCc1ccc(O)cc1`, the Potency result in assay [1], in assay [2], in [3], in assay [4], in assay [5] and in assay [6] was “inactive” in each case. Further, the compound was classed as inactive in [7], in [8], in assay [9] and in assay [10].
Regarding `COC(C)(C)C`, the Potency entry in assay [1], in assay [2], in [3], in assay [4], in assay [5] and in [6] was “inactive” each time. Also, the result in assay [7], in assay [8], in assay [9] and in assay [10] was inactive.
With `OC(c1ccc(F)cc1)(c1cncnc1)c1ccccc1Cl` (configuration not stated), the Potency entry in [1], in assay [2], in assay [3], in assay [4], in [5] and in assay [6] was “inactive” in each case. For the same compound, the compound was classed as inactive in assay [7], in [8], in assay [9] and in assay [10].
Turning to `O=C(CCCN1CCC(n2c(=O)[nH]c3ccccc32)CC1)c1ccc(F)cc1`, the Potency entry in assay [1], in assay [2], in assay [3], in [4], in assay [5] and in assay [6] was “inactive” in each case. The fluorescence, relative to Rose Bengal in assay [7] is -0.608% [at 18.6 µM] (inactive). The fluorescence, % of fluorescein control in [8] is 0.0365% [at 18.6 µM] (inactive). The fluorescence, % of triamterene in assay [9] is 0.114% [at 18.6 µM] (inactive). For the same compound, in assay [10], the fluorescence, % of fluorescent control was 0.426% [at 18.6 µM] (inactive).
For the compound `OCCSCSCCO`, the Potency entry in assay [1], in [2], in [3], in assay [4] and in [5] was “inactive” each time. Moreover, the call in assay [7], in assay [8] and in assay [9] was inactive.
In the case of `CC1CCC(=O)O1` (configuration not stated), the Potency result in [1], in assay [2], in assay [3], in assay [4], in assay [5] and in assay [6] was “inactive” in each case. Besides, the compound was called inactive in assay [7], in [8] and in assay [10].
Consider `ClCC(Cl)Cl`, for which the Potency result in assay [1], in assay [2], in assay [3], in assay [4], in assay [5] and in assay [6] was “inactive” in each case. The result in assay [7], in [8], in [9] and in assay [10] was inactive.
For the compound `CCOC(=O)/C=C(C)/C=C/C[C@@H](C)CCCC(C)C`, the Potency result in [1], in assay [2], in assay [3], in assay [4] and in assay [5] was “inactive” in each case. The Potency result in assay [6] was “inactive and 54.5 µM (active)”. Further, the outcome in [7], in assay [8] and in assay [10] was inactive.
`C[C@]1(O)CC[C@H]2[C@@H]3CCC4=CC(=O)CC[C@]4(C)[C@@]3(F)[C@@H](O)C[C@@]21C`: the Potency entry in [1], in assay [2], in [3], in assay [4], in [5] and in [6] was “inactive” throughout. In addition, the compound was classed as inactive in assay [7], in assay [8], in [9] and in assay [10].
Take `Nc1cc(Cl)ccc1O`: the values for the Potency in assay [1], in [4] and in assay [6] were 26.4 µM (active), 23.5 µM (active) and 9.37 µM (active), respectively. The Potency result in assay [2], in assay [3] and in assay [5] was “inactive” in each case. Moreover, the result in assay [7], in assay [8], in [9] and in assay [10] was inactive.
On to `Cc1cc(C)c(C(=O)P(=O)(C(=O)c2c(C)cc(C)cc2C)c2ccccc2)c(C)c1`, for which the Potency entry in assay [1], in assay [2], in [3], in [4], in [5] and in [6] was “inactive” throughout. Also, the outcome in assay [7], in assay [8], in assay [9] and in assay [10] was inactive.
Turning to `ClC(Cl)(Cl)C(Cl)(Cl)Cl`, the Potency result in assay [1], in assay [2], in assay [3], in [4], in assay [5] and in assay [6] was “inactive” each time. Moreover, the call in assay [7], in assay [8], in [9] and in assay [10] was inactive.
For the compound `COP(=S)(OC)Oc1ccc(S(N)(=O)=O)cc1`, the Potency result in assay [1], in assay [2], in assay [3], in [4], in assay [5] and in assay [6] was “inactive” each time. In addition, the result in assay [7] and in [8] was inactive.
For the compound `CCCSC(=O)Cl`, the Potency entry in assay [1], in assay [2], in assay [3], in [4], in assay [5] and in assay [6] was “inactive” each time. Moreover, the compound was called inactive in [7], in assay [8] and in assay [10].
For `[Cl][Sn]([Cl])([Cl])[Cl]`, the Potency entry in [1], in assay [2], in assay [3], in assay [4], in assay [5] and in assay [6] was “inactive” throughout. Also, the compound was called inactive in [7], in [8] and in assay [10].
On to `CC(=O)Nc1cc([As](=O)(O)O)ccc1O`, for which the Potency entry in assay [1], in [2], in [3], in [4], in assay [5] and in [6] was “inactive” each time. In addition, the call in [7], in assay [8], in [9] and in assay [10] was inactive.
